Screening results (PubChem BioAssay)
TEAD-YAP inh – TEAD-YAP interaction inhibition. HEK-TIYL cells, TEAD-Gal4/YAP UAS-luciferase luminescence. 640,000 compounds, 1.4% hits. inhibition, % at 9.12 µM. AID 1259422; in the data active = inhibition above about 32%;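 also: 0% = median of test compound wells and 100% = reference inhibitor wells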
FBW7 activator – human FBW7 E3 ligase activation, primary screen; AID 1259310; Q969H0; normalized activity (activation), % at 26.1 µM; AlphaScreen FBW7–phospho-cyclin E peptide binding, activator screen; 650,000 compounds, 0.13% hits; in the data active = normalized activity above about 1.9%;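 also: purified mutant Fbw7 with reduced substrate affinity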
GPR151 ag – activates the human receptor GPR151 | Q8TDV0 | PathHunter beta-arrestin GPR151 cells, luminescence | activation, % at 11.2 µM | 650,000 compounds, 1% hits | AID 1508602; in the data active = activation above about 4.9%;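 also: 0% = median of compound wells and 100% = cells with positive control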
MITF inh – blocks human microphthalmia-associated transcription factor | O75030 | AlphaScreen MITF homodimerization, bead proximity signal | inhibition, % at 2.6 µM | 650,000 compounds, 0.91% hits | AID 1259374; in the data active = inhibition above about 50%;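 also: 0% = vehicle wells with protein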
GPR151 confirm – confirmation of human GPR151 activators; 6,700 tested, under 10 active; shares compounds with GPR151 ag; activation, % at 11.2 µM; GPR151 PathHunter beta-arrestin cells, luminescence, 90 min; % of EA-reagent control over plate median;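 active = mean percent activation across replicates above the confirmation screen cutoff of 4.91%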
GPR119 ag – activates human GPR119 in a GPR151 counter-screen | shares compounds with GPR151 ag | GPR119 PathHunter beta-arrestin cells, luminescence, 90 min; 0 = compound-well median, 100 = enzyme-acceptor control | activation, % at 11.2 µM | 6,700 compounds, 0.3% hits | AID 1508611;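 active = mean percent activation in the counterscreen above 29.09%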;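 also: counterscreen on off-target GPR119 to flag nonselective hits from the GPR151 activator screen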
Target sequence (Q8TDV5 whole entry, looked up): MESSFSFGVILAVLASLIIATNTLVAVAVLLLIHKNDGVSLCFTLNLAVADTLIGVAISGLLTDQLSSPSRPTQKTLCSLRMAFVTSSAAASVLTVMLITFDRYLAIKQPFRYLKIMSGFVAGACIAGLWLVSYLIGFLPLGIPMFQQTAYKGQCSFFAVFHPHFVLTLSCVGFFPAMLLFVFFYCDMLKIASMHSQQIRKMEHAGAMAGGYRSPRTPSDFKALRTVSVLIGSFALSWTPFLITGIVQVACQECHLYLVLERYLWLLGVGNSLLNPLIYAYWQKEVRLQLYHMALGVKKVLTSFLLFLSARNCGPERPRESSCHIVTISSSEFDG
The depositor's hits bear a star; · = not tested or not shown. An excerpt weighted towards active compounds, which were near 3.5% of everything screened.

SMILES	TEAD-YAP inh	FBW7 activator	GPR151 ag	MITF inh	GPR151 confirm	GPR119 ag
CCc1ccc(CNCc2cc(NC(=O)c3ccccn3)cc(C(=O)N(C)C)c2)cc1	2	0	10*	-5	1	10
N/C(=N/OCc1ccc(Cl)c(Cl)c1)c1nonc1N	-43	0	8.7*	22	-1	-3
CCOc1ccc(/C=N/NC(=O)C(O)c2ccccc2)c(O)c1 (configuration not stated)	-6	0	5.8*	9	1	6
CNC(=O)c1cc(F)ccc1Nc1cc(Nc2cccc(OC)c2)ncc1C(F)(F)F	14	0	9.3*	-10	1	-1
CC(C)N(CCNc1ncnc2nc(Nc3nccc4ccccc34)[nH]c12)C(C)C	-3	0	6.1*	9	0	-5
NC(=O)c1c(NC(=O)c2cc3ccccc3oc2=O)sc2c1CCCCCC2	-21	1	28*	-2	0	-1
C/C(=N\NC(=O)c1ccc(O)cc1)c1ccc(Br)cc1	-31	0	0	-4	·	·
O=C1CC(N2CCN(C3CCCCC3)CC2)C(=O)N1c1ccc(Cl)cc1 (configuration not stated)	-7	0	6.8*	-15	1	-2
C/C(CC(=O)Nc1ccccc1Cl)=N\NC(=O)c1ccncc1	9	0	9.1*	-2	-1	-10
O=C1/C(=C\c2ccncc2)SC(=S)N1c1ccccc1F	-12	0	-1	-8	·	·
CC(NS(=O)(=O)c1ccc(Cl)cc1)C(N)=O (configuration not stated)	3	0	-2	5	·	·
CCCCOc1ccc(-c2cc(C(=O)OC)c3ccccc3n2)cc1	0	0	7.5*	2	0	-9
Cc1sc(NC(=O)CCS(=O)(=O)c2ccc(Cl)cc2)c(C#N)c1C	2	0	5.2*	11	0	1
C#CCN(CC#C)c1cccc(Cl)c1	-3	0	8.2*	11	-1	-6
CCOc1ccc(C2CC(=O)N3C(=C2C#N)SCC3(O)c2ccc(F)cc2)cc1OC (configuration not stated)	-5	0	1	1	·	·
CCN(CC)C(=O)c1sc(NC(=O)c2ccc(F)cc2)c(C(=O)OC)c1C	1	0	5.1*	-8	0	-8
CC(C)CCN1C(=O)CC(NNC(=O)c2ccc(F)cc2)C1=O (configuration not stated)	-8	0	5.7*	0	1	2
COc1cc2nc(-c3ccc(N(C)C)cc3)n(C)c2cc1OC	-71	0	0	3	·	·
O=S(=O)(CCOc1nc2cc(Cl)ccc2cc1CNC1CCOC1)c1ccccc1 (configuration not stated)	1	0	6.8*	14	0	12
N#C/C(=C\c1cn(Cc2ccccc2)c2ccccc12)C(=O)NC1CC1	-37	0	5.2*	5	1	10
O=C(Nc1ccc(CN2CCOCC2)cc1)c1ccc(OCc2ccccc2)cc1	13	0	0	2	·	·
COC(=O)c1cc(S(=O)(=O)Nc2cccc3c2CCCC3)c[nH]1	10	0	2	-8	·	·
COc1ccc(-c2nc3ccccc3o2)cc1N	19	0	-6	0	·	·
CSc1cccc(NC(=S)NC(=O)c2cncc(Br)c2)c1	4	0	3	-3	·	·
Cc1ccc(-n2ncc3c(NCCCn4ccnc4)ncnc32)cc1C	-26	0	-1	19	·	·
SMILES	TEAD-YAP inh	FBW7 activator	GPR151 ag	MITF inh	GPR151 confirm	GPR119 ag
O=C(N/N=C/c1cc(Br)cc([N+](=O)[O-])c1O)c1cccc2ccccc12	0	1	0	7	·	·
Cc1ccc(NC(=O)/C=C\C(=O)O)cc1	-3	0	0	-1	·	·
COc1ccc(NC(=O)c2cc(-c3ccccc3O)no2)cc1OC	-8	0	5.5*	-11	0	-13
CCc1cc(=O)[nH]c(-n2nc(-c3ccco3)cc2NC(=O)C2c3ccccc3Oc3ccccc32)n1	6	0	2	9	·	·
Cc1sc(NC(=O)COc2ccccc2)c(C(N)=O)c1C	-74	0	1	25	·	·
CCCCCOC(=O)Cn1c(N2CCCCC2)nc2c1c(=O)[nH]c(=O)n2C	4	0	0	2	·	·
Cc1ccc(S(=O)(=O)Nc2ccccc2C(=O)Nc2nc3ccc(Cl)cc3s2)cc1	2	0	1	-11	·	·
COc1ccc(CN2CCCC(O)C2)cc1OC (configuration not stated)	11	0	1	45	·	·
COc1ccc(O)c(/C=N/NC(=O)C(C)Nc2ccc(Cl)cc2)c1 (configuration not stated)	-1	0	1	3	·	·
CCOC(=O)c1ccc(NC(=S)Nc2ccsc2C(=O)OC)cc1	-11	0	5.7*	-2	0	-14
Cc1ccc(-c2ncn(-c3ccc(Nc4cc(Nc5ccccc5C(N)=O)c(C5CC5)cn4)cc3)n2)cn1	22	0	-1	-14	·	·
CC(C)n1cc(-c2ccc3cnc(Nc4ccc(-n5cnc(N6CCOCC6)n5)cc4)nc3c2Cl)cn1	6	0	2	12	·	·
CCN(CC)c1ccc(NC(=O)C2CC3CCCN3C23C(=O)Nc2ccccc23)c(C)c1 (configuration not stated)	-2	0	5.4*	-3	0	5
COC(=O)c1ccc(NC(=O)CSc2nnc3[nH]c(=O)c(C)c(C)n23)cc1	10	1	-2	17	·	·
CC(=O)c1sc2nc(-c3ccc(Cl)cc3)cn2c1C	21	0	0	-6	·	·
Cc1ccc(CN2CCNC(=O)C2CC(=O)N2CCN(Cc3csc(C)n3)CC2)o1 (configuration not stated)	2	0	5.1*	-4	0	2
O=C(COc1ccccc1[N+](=O)[O-])Nc1cccc(Cl)c1N1CCOCC1	13	0	5.0*	-2	-1	-3
CC1CCCC(C)N1C(=O)COC(=O)CNC(=O)c1ccc(Oc2ccccc2)cc1 (configuration not stated)	-2	0	-1	-8	·	·
CCC(=O)Oc1cc2c(C(=O)OC(C)C)c(C)oc2cc1Br	-44	0	8.2*	-6	1	17
Cn1nc(-c2ccnc(Nc3ccc(N4CCOCC4)cc3)c2)cc1Nc1ccccc1	-5	0	5.7*	-4	0	-6
NNC(=O)c1cc(-c2ccc(F)cc2)nc2ccccc12	2	0	6.1*	5	1	16
CC(=O)Nc1ccccc1N1CCN(S(C)(=O)=O)CC1	3	0	0	1	·	·
CC(=O)N1CCSc2cc(S(=O)(=O)NC3CCCCC3)ccc21	14	0	6.1*	-16	1	2
COc1cc(/C=N\NC(=O)c2ccc([N+](=O)[O-])cc2)ccc1OC(=O)c1ccco1	1	0	11*	9	-1	-5
